From PubChem BioAssay AID651692 (Broad Institute, 2012)
Potency and affinity values are given separately. Activity calls are given as the source filed them.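 How the source made its calls: active means fitted half-maximal concentration for loss of cell signal no higher than twice the top valid tested concentration; inconclusive means flat curve at 30 to 70% inhibition, or poor fit; inactive means flat within 30%, signal rise, or potency above limit.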

Experiment: cytotoxicity toward MDA-MB-231 breast cancer cells – cell-based, CellTiter-Glo luminescence, cherry-pick, cytotoxicity control for RAD54 inhibitor project, dose response (AID 651692);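 further: more negative values mean stronger loss of viable cell signal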
Conditions: MDA-MB-231 viability, 24 h; series mostly up to 26 µM

| Structure (SMILES) | outcome |
| --- | --- |
| c1ccc(-c2nc(NCCCn3ccnc3)c3oc4ccccc4c3n2)cc1 | inactive |
| COc1ccc(Nc2c3c(nc4ccc(C)cc24)CCC3)cc1 | inactive |
| COc1ccc(N2C(=O)CSC23CCCCC3)cc1 | inactive |
| CN(C)CCCNc1nc(-c2ccccc2)nc2ccccc12 | inactive |
| COC(=O)C1=C(C)Nc2nc3ccccc3n2C1c1ccccc1F (centres undefined) | inactive |
| N=c1c(C(=O)NCCN2CCOCC2)cc2c(=O)n3ccccc3nc2n1CCc1ccccc1 | inactive |
| C=CCN1C(=O)C(C)(C)Nc2ccccc21 | inactive |
| CCCCN(C)CCNC(=O)c1cc2cc3ccc(OC)cc3nc2o1 | inactive |
| CCN(CC)CCNc1nc2cc(OC)c(OC)cc2c2nc(-c3ccccc3)nn12 | inactive |
| O=C(Nc1cccc(Br)c1)c1cc(S(=O)(=O)N2CCOCC2)cs1 | inactive |
| CN(C)CCCNc1nc2cc(-c3ccc(F)cc3)sc2c(=O)n1C | inactive |
| CCN(CC)CCNc1nc(SC)nc2sc3c(c12)CCN(C)C3 | inactive |
| CN1CCCN(c2cc(-c3ccc4ccccc4c3)nc3ccnn23)CC1 | inactive |
| CCN(CC)CCn1c2ccc(Cl)cc2c2nc(C)sc21 | inactive |
| O=c1cc(CSc2n[nH]c(=O)n2C2CC2)c2ccc(O)cc2o1 | inactive |
| CN1CCCC1CCNc1ccc2c(=O)c3ccccc3oc2c1 (centres undefined) | inactive |
| CN(C)CCN(C(=O)c1ccc2c(c1)OCCO2)c1nc2c(Cl)cccc2s1 | inactive |
| CCN(CC)CCNc1ccc(CO)c2sc3ccccc3c(=O)c12 | inactive |
| COC(=O)c1c(NC(=O)c2ccc(S(=O)(=O)N3CCOCC3)cc2)sc2c1CCN(C(C)C)C2 | inactive |
| Oc1ccc(Nc2ccnc3cc(Cl)ccc23)cc1 | inactive |

| Structure (SMILES) | outcome |
| --- | --- |
| Cc1cc(N2CCN(C)CC2)nc2ccc(NC(=S)NCCN3CCc4ccccc4C3)cc12 | inactive |
| Oc1cccc(Nc2c3ccccc3nc3ccccc23)c1 | inactive |
| CN(C)CCNC(=O)c1cccc(-c2cnc3c(NC=O)cc(-c4ccc(F)cc4)cn23)c1 | inactive |
| O=C(Nc1cccc(Cl)c1)c1cc(S(=O)(=O)N2CCOCC2)cs1 | inactive |
| CCN(CC)CCCNC(=O)c1cc2c(-c3ccc(Cl)cc3)nn(C)c2s1 | inactive |
| Nc1c2ccccc2nc2ccccc12 | inactive |
| Cc1nc2ccccc2c2oc(C(=O)NCCN3CCN(C)CC3)cc12 | inactive |
| COc1cc2[nH]c3c(=O)n(CCN4CCCCC4)cnc3c2cc1OC | inactive |
| CCN(CC)CCNC(=O)c1cc2c(=O)n(C)c3ccccc3c2n1C | inactive |
| CCOC(=O)c1cnc2c(C)cccc2c1NCCCN1CCOCC1 | inactive |
| Cc1cc(-c2cc(NC=O)c3ncc(-c4cccc(C(=O)NCCN(C)C)c4)n3c2)cc(C)c1O | inactive |
| CN(C)CCNC(=O)c1cccc(-c2cnc3c(NC=O)cc(-c4cccs4)cn23)c1 | inactive |
| CC(=O)Nc1cc(-c2cccc(C(=O)NCCN(C)C)c2)cn2c(-c3ccccc3)cnc12 | inactive |
| Cc1cccn2c(=O)c3cc(C(=O)NCC4CCCO4)c(=N)n(C4CCCCC4)c3nc12 (centres undefined) | inactive |
| Cc1c(-c2cc(Br)ccc2O)nc2cc3c(cc2c1C)OCO3 | inactive |
| CCCN1CCN(C(=S)Nc2ccc3nc(N4CCN(CC)CC4)cc(C)c3c2)CC1 | inactive |
| COc1ccc(Nc2nc(N3CCCCC3)nc3ccccc23)c(OC)c1 | inactive |
| COc1ccccc1Nc1c2ccccc2nc2ccccc12 | inactive |
| COc1ccc(-c2cc3nc(NCCN4CCCC4)n(C)c(=O)c3s2)cc1OC | inactive |
